# Shown are actives, neighbours in structure and some others; about 17% of the full set was active somewhere.
# DT40 TDP1 CPT – DT40-hTDP1 cell growth loss with CPT | AID 686979 | chicken DT40 Tdp1-/-;hTDP1 cells + 20 nM CPT, ATP luminescence, 48 h | Potency, µM (titrated, usually from 46.2 µM), for the others: at the top dose activity change, negative = growth inhibition, hits mostly inhibitors | hit rate 12% among 420,000; further: on the % scale 0 is the no-effect control and ±100 the full control effect; nearly all actives have a fitted effect of over 55% in size
#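 Cell growth measured by CellTiter-Glo luminescence after a minimum 48 h, 37 C compound exposure with 20 nM CPT in Tdp1-knockout DT40 cells stably expressing hTDP1, seeded 400/well; qHTS titration format.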
# DT40 TDP1 no CPT – qHTS for Inhibitors of human tyrosyl-DNA phosphodiesterase 1 (TDP1): qHTS in cells in absence of CPT; DT40 Tdp1-/- hTDP1 cells, no CPT, ATP luminescence, 48 h; Potency, µM (highest dose often 46.2 µM), inactives show top-dose activity change, negative = growth inhibition, usual class: inhibitors; hit rate 15% among 420,000; AID 686978, 2013; further: on the % scale 0 is the no-effect control and ±100 the full control effect; nearly all actives have a fitted effect of over 55% in size
#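 Chicken DT40 Tdp1-/- cells stably complemented with human TDP1 were seeded at 400 cells/well with DMSO in place of 20 nM camptothecin. After compound pinning, cells grew at least 48 hr at 37 °C; viability read by CellTiter-Glo luminescence.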
# HT1080-NT tox – kills 2HG-producing HT-1080-NT fibrosarcoma cells; HT-1080-NT fibrosarcoma viability, CellTiter-Glo ATP luminescence, 48 h; Potency, µM (top dose mostly 46.1 µM), without a hit: top-dose activity, negative = less viability, actives largely listed as cytotoxic; hit rate 1.6% among 360,000; AID 686970;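 further: NT is the 2HG producing partner of a matched IDH1 knockdown line; 0% = DMSO-treated cells and -100% = media-only wells without cells; nearly all actives have a fitted effect of over 55% in size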
#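 Toxicity toward the 2HG-producing NT line was scored as %Activity, normalised to DMSO and no-cell wells, from CellTiter-Glo luminescence after 48 hours' treatment.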
# HT1080 IDH1KD tx – toxicity to HT-1080 IDH1 knockdown cells (counter line) | HT-1080 IDH1 knockdown viability, ATP luminescence, 48 h | Potency, µM (titrated, usually from 46.1 µM), inactives show at the top dose activity, negative = toxicity, hits mostly cytotoxic | hit rate 2% among 360,000 | AID 686971;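 further: 0% = DMSO wells and -100% = cell-free medium wells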
#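 Assay cells: HT-1080 with IDH1 knockdown, 750 per well, RPMI/5% FBS. Exposure: 48 h at 37 °C following 2 h pre-incubation. Read: CellTiter-Glo luminescence; fitted concentration-response, curve class assigned.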
# TGFb inhibitor – inhibitors of TGF-b signaling. HepG2 CAGA-GFP TGF-b/SMAD3 reporter, GFP fluorescence, 18 h; TGF-beta stimulated, 500 pg/mL final. Potency, µM (titrated, usually from 46.1 µM), inactives show at the top dose activity, negative = inhibition, hits mostly inhibitors. hit rate 1.2% among 410,000; further: on the % scale 0 is the no-effect control and ±100 the full control effect; nearly all actives have a fitted effect of over 65% in size
#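 Inhibition of TGF-beta-driven CAGA-GFP reporter expression in HEPG2 cells is measured by cellular GFP fluorescence after 18 h stimulation with 500 pg/mL recombinant TGF-beta in 1% FBS medium at 37 degrees C.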
# HepG2 tox – counter-screen for TGF-b inhibitors: cytotoxicity in HepG2 cells; hit rate 0.76% among 410,000; Potency, µM (top dose mostly 46.1 µM), for the others: at the top dose activity change, negative = cytotoxicity, actives largely listed as cytotoxic; HepG2 CAGA-GFP viability, ATP luminescence, 18 h
#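 HepG2 CAGA-GFP cells (1000/well, DMEM with 1% FBS) received compound, then TGF-beta at 500 pg/mL final, and were incubated 18 hours at 37 degrees C. Viability was read by CellTiter-Glo luminescence. Media-only wells were set as complete cell-killing and DMSO as no toxicity.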
# The depositor's hits bear a star; ? = inconclusive; · = no result shown. The call rests on the fitted dose curve; in most records, active means well fitted curve in the direction sought with a large enough effect; inconclusive means small, poorly fitted or top-dose-only effect, or another doubt; inactive means no such curve, though single readings can be large; an effect the other way counts as inactive or inconclusive. Potency means the concentration at half of the fitted maximal effect.
SMILES,DT40 TDP1 CPT,DT40 TDP1 no CPT,HT1080-NT tox,HT1080 IDH1KD tx,TGFb inhibitor,HepG2 tox
CC(=O)[C@]1(O)CCC2C3CC(C)C4=CC(=O)C=CC4(C)[C@@]3(F)C(O)C[C@]21C (some centres undefined),4.0%,-11.5%,·,·,·,·
O=c1ccn([C@@H]2O[C@H](COS(=O)(=O)O)[C@@H](O)[C@H]2O)c(=O)[nH]1,5.17µM*,4.11µM*,2.1%,-3.0%,-7.8%,-8.0%
COc1cccc(N2CCN(C(=O)C3CCC(CNS(=O)(=O)c4ccc(Br)s4)CC3)CC2)c1 (centres undefined),7.31µM*,6.51µM*,·,·,?,-22.3%
CCc1nc2ccc(C(=O)Nc3cccc(OCC(=O)N(C)C)c3)cn2c1N(C)Cc1cc2ccccc2s1,16.4µM*,16.4µM*,?,?,?,-63.6%
CCCn1nc2cc(C(=O)NCC34CC5CC(CC(C5)C3)C4)ccc2c1OCC,20.6µM*,18.4µM*,-2.4%,1.1%,?,-5.0%
Cc1[nH]n(-c2ccccc2)c(=O)c1C(C[N+](=O)[O-])c1ccc(F)cc1 (centres undefined),7.31µM*,11.6µM*,-0.4%,7.5%,0.0%,-12.9%
Cn1cc(C=O)c2cc(F)ccc21,-1.3%,0.0%,-1.1%,1.6%,4.4%,-9.0%
O=C(C[n+]1cccc(C(=O)N/N=C/c2cccc([N+](=O)[O-])c2)c1)c1ccccc1,-0.5%,-21.6%,3.6%,10.0%,-5.3%,0.0%
COCCNC(=S)N/N=C(\C)c1ccc(Cl)s1,?,20.6µM*,?,0.0%,?,-26.4%
COc1ccc(/C=C/c2onc(C)c2S(=O)(=O)N2CCC(C(=O)N3CCCCCC3)CC2)cc1,?,?,-11.8%,-15.3%,?,-19.5%
COc1cccc(CNc2ccc([N+](=O)[O-])cc2C)c1,?,18.4µM*,-16.0%,-2.8%,-2.4%,-3.5%
CC(=O)NNC(=S)NC(=O)c1ccc(C)cc1,0.9%,-7.5%,2.8%,-0.7%,1.9%,13.0%
Cc1ccc(CSc2nncn3c2cc2sccc23)cc1,-10.2%,-14.6%,·,·,2.0%,1.8%
COc1ccc(/C=N/NC(=O)c2ccncc2)cc1CN1CCOCC1,-3.7%,-9.2%,17.7%,18.1%,-15.3%,-24.3%
CCN(CC)C(=O)c1ccc(COc2ccccc2Cl)o1,-20.5%,16.4µM*,6.1%,-9.0%,-21.6%,-13.3%
O=C(CSc1n[nH]c(-c2ccccc2)n1)c1ccccc1,?,?,?,3.4%,1.7%,-3.7%
O=C(CCNS(=O)(=O)c1ccc2ccccc2c1)NCCOc1ccccc1,?,?,2.7%,-8.5%,1.1%,-24.1%
O=C1NC(c2ccccc2O)Nc2ccccc21 (centres undefined),-18.8%,-16.5%,-0.2%,1.4%,-2.7%,-3.9%
CCOc1ccc(-c2c(C)nn3c(C)c(C(=O)Nc4ccccc4C(=O)OC)cnc23)cc1OCC,?,-17.4%,·,·,-22.4%,-16.2%
C=CCNc1nnc(Cc2ccc(C(C)C)cc2)c(=O)[nH]1,7.31µM*,3.26µM*,-5.3%,-23.1%,-18.3%,-17.5%
C[C@@H]1NS(=O)(=O)[C@H]2C[C@@H]3C=C[C@]2(O3)[C@H]1OC(=O)Nc1ccc(C(F)(F)F)cc1[N+](=O)[O-],?,?,-0.1%,-0.4%,?,-0.1%
Cc1ccc(NC(=O)C2CCN(S(=O)(=O)c3ccc4c(c3)CCCC(=O)N4)CC2)c(Br)c1,?,?,-2.0%,-0.4%,-17.0%,0.5%
CCOc1cc(/C=N/O)ccc1OCC(=O)Nc1cccc(C)c1,?,?,10.2%,25.0%,-9.0%,-25.2%
Nn1c(Cc2cccc3ccccc23)nnc1SCc1c(Cl)cccc1Cl,?,16.4µM*,?,-22.9%,0.0%,-30.2%
O=C(NC1CC1)C1CCN(C2CCN(C(=O)c3ccc4cccc(F)c4n3)CC2)CC1,-9.6%,-5.8%,20.8%,1.4%,?,5.5%
SMILES,DT40 TDP1 CPT,DT40 TDP1 no CPT,HT1080-NT tox,HT1080 IDH1KD tx,TGFb inhibitor,HepG2 tox
CSc1ccc(CNC(=O)C2CCC(=O)N(CCc3cccc(F)c3)C2)cc1 (centres undefined),-17.6%,-1.2%,-2.4%,-1.7%,-24.4%,4.2%
CCN(CC)S(=O)(=O)c1cc(C(=O)Nc2cc(C)on2)c(Cl)cc1Cl,?,?,-25.8%,?,-10.2%,-20.4%
CO/N=C(/C(=O)N[C@@H]1C(=O)N2C(C(=O)[O-])=C(C[n+]3ccn4ncccc43)CS[C@H]12)c1nsc(N)n1,6.2%,-13.6%,·,·,·,·
COCCNC(=O)C1Cc2c(-c3cccc(NC(C)=O)c3)ccnc2O1 (centres undefined),?,?,-0.6%,-1.6%,45.1%,2.4%
CCOC(=O)C1(S(=O)(=O)c2ccc(Cl)cc2)CCN(Cc2ccc(Cl)cc2)CC1,16.4µM*,18.4µM*,-28.1%,-28.7%,-20.5%,-23.8%
COc1ccc(C2CC(=O)N(Cc3ccc(F)cc3)c3ccccc3S2)cc1 (centres undefined),·,·,·,·,15.8µM*,-43.4%
COc1ccccc1NC(=O)COc1ccc(C(=O)NC2CCCc3ccccc32)cc1OC (centres undefined),?,7.31µM*,-18.2%,-9.4%,0.0%,0.0%
COC(=O)c1ccc(NC(=O)c2nc(SCc3ccccc3F)ncc2Cl)cc1,?,17.8µM*,·,·,-0.6%,4.4%
COc1ccccc1Cn1cc(C(=O)c2ccc(Cl)cc2)c(=O)c2cc3c(cc21)OCCO3,?,?,·,·,-7.2%,-1.2%
Cc1cn([C@H]2C[C@H](O)[C@@H](CCC(=O)NCc3ccccc3)O2)c(=O)[nH]c1=O,-97.8%,-106.5%,9.9%,5.4%,-8.1%,-3.9%
O=C(C1CCC(CNc2c(N3CCCCC3)c(=O)c2=O)CC1)N1CCc2ccccc2C1 (centres undefined),?,16.4µM*,-5.2%,-10.0%,-10.4%,-2.4%
O=C(Nc1ccc(S(=O)(=O)N2CCCCCC2)cc1)c1ccco1,-9.3%,-22.1%,0.4%,17.0%,2.2%,-29.0%
COc1ccc(NC(=O)C2Cc3c(-c4cccc(C(N)=O)c4)ccnc3O2)cn1 (centres undefined),10.3µM*,11.6µM*,?,20.6µM*,8.2%,0.5%

# Assay outcomes from PubChem BioAssay.
